Assay outcomes deposited in PubChem by National Center for Advancing Translational Sciences (NCATS).
DT40 TDP1 CPT: growth inhibition of DT40 Tdp1-/-;hTDP1 cells with camptothecin (screen for TDP1 inhibitors); 420,000 tested, 12% active; chicken DT40 Tdp1-/-;hTDP1 cells + 20 nM CPT, ATP luminescence, 48 h; Potency, µM (doses to about 46.2 µM), usual class: inhibitors; also: nearly all actives have a fitted effect of over 55% in size
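Chicken DT40 Tdp1-/- cells complemented with human TDP1, 400 cells/well, exposed to compounds plus 20 nM camptothecin for at least 48 h at 37 C; viability read as ATP content by CellTiter-Glo luminescence.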
DT40 TDP1 no CPT: qHTS for Inhibitors of human tyrosyl-DNA phosphodiesterase 1 (TDP1): qHTS in cells in absence of CPT. DT40 Tdp1-/- hTDP1 cells, no CPT, ATP luminescence, 48 h. Potency, µM (highest dose often 46.2 µM), hits mostly inhibitors. 420,000 tested, 15% active; also: nearly all actives have a fitted effect of over 55% in size
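DT40 Tdp1-/-;hTDP1 cells, no CPT (DMSO vehicle only), 400 cells/well; compounds pin-transferred; ≥48 hr, 37 °C; CellTiter-Glo 30 min RT dark, luminescence read.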
TGFb SMAD3 inh: inhibitors of TGF-b signaling | Potency, µM (titrated, usually from 46.1 µM), hits mostly inhibitors | 410,000 tested, 1.2% active | HepG2 CAGA-GFP TGF-b/SMAD3 reporter, GFP fluorescence, 18 h; TGF-beta stimulated, 500 pg/mL final; also: nearly all actives have a fitted effect of over 65% in size
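TGF-beta reporter screen: HEPG2 CAGA-GFP, 1% FBS, 500 pg/mL TGF-beta final, 18 h; per-cell GFP summed per well; curves fitted and categorized by class.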
HT1080NT lethal: kills 2HG-producing HT-1080-NT fibrosarcoma cells; 360,000 tested, 1.6% active; Potency, µM (highest dose often 46.1 µM), actives largely listed as cytotoxic; AID 686970; HT-1080-NT fibrosarcoma viability, CellTiter-Glo ATP luminescence, 48 h;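 also: NT is the 2HG producing partner of a matched IDH1 knockdown line; nearly all actives have a fitted effect of over 55% in size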
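Toxicity toward the 2HG-producing NT line was scored as %Activity, normalised to DMSO and no-cell wells, from CellTiter-Glo luminescence after 48 hours' treatment.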
HT1080 IDH1KD tx: kills HT-1080 cells with IDH1 knockdown; HT-1080 IDH1 knockdown viability, ATP luminescence, 48 h; Potency, µM (highest dose often 46.1 µM), actives largely listed as cytotoxic; 360,000 tested, 2% active
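After a 2 h attachment period, IDH1KD HT-1080 cells took pin-transferred compound for 48 h at 37 °C; ATP-based luminescence after 10 min room-temperature reagent incubation reported viability.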
HepG2 viability: kills HepG2 cells in TGF-b inhibitor counter-screen | HepG2 CAGA-GFP viability, ATP luminescence, 18 h | Potency, µM (doses to about 46.1 µM), actives largely listed as cytotoxic | 410,000 tested, 0.76% active
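CellTiter-Glo luminescence gave cytotoxicity after 18 hours at 37 degrees C. The cells were HepG2 CAGA-GFP in 1% FBS DMEM, stimulated with 500 pg/mL TGF-beta after compound addition. %Activity was normalised to no-cell wells (complete cell-killing) and DMSO (no toxicity), and curves were fitted and classified.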
Each line names hits and unclear results; the compound was inactive in the other large screens. Rows were chosen to be rich in hits. Some 17% of all compounds tested hit in one or more screens of this group. Calls follow the shape of the dose curve; as a rule, active = well fitted curve in the direction sought with a large enough effect; inconclusive = small, poorly fitted or top-dose-only effect, or another doubt; inactive = no such curve, though single readings can be large; an effect the other way counts as inactive or inconclusive.

CSCc1cc(N2CCCC2)nc(-c2ccccc2)n1	DT40 TDP1 no CPT inconclusive
Cc1ccc(-c2[nH]ncc2CNCc2ccc(CN(C)C)cc2)cc1	DT40 TDP1 CPT 13µM, DT40 TDP1 no CPT 22µM (no result: HT1080NT lethal, HT1080 IDH1KD tx)
C/C(=N/NC(=O)c1cc(-c2cccc([N+](=O)[O-])c2)n[nH]1)c1cccc(O)c1	DT40 TDP1 no CPT inconclusive
CC1(C)Cc2c(C#N)c(N)n(-c3ccccc3)c(=S)c2CO1	none
COc1ccc(CC(=O)N(C)Cc2ccc(C(C)(C)C)cc2)cc1S(=O)(=O)N1CCOCC1	DT40 TDP1 CPT 21µM, DT40 TDP1 no CPT 29µM
CCC(=O)Nc1ccc(NC(=O)CSc2nnnn2C2CCCC2)cc1C	none
CCCN(CC(=O)Nc1ccccc1OC)C(=O)c1cc2ccccc2o1	none
COc1ccc(N(C(=O)c2snc(C(N)=O)c2N)C(C(=O)NCc2ccccc2)c2ccc(F)cc2)c(OC)c1 (stereo not drawn)	DT40 TDP1 CPT 25.9µM, DT40 TDP1 no CPT inconclusive, HT1080NT lethal inconclusive, HT1080 IDH1KD tx inconclusive
O=C(O)COc1ccc(Br)cc1/C=N\Nc1ccccn1	DT40 TDP1 CPT inconclusive, DT40 TDP1 no CPT inconclusive
COc1ccc(CN2CCC3(CC2)c2ccccc2[C@@H](NC(=O)c2ccsc2)[C@@H]3OC)cc1O	DT40 TDP1 CPT inconclusive (no result: TGFb SMAD3 inh, HT1080NT lethal, HT1080 IDH1KD tx, HepG2 viability)
CC(C)n1nc(C(=O)NNC(=O)c2ccc(OC(F)F)cc2)c2ccccc2c1=O	DT40 TDP1 no CPT inconclusive
O=C(O)CCCn1cc(NC(=O)c2ccc(Br)o2)cn1	none
Cc1ccc(Cc2nc3ccccc3nc2SCC(=O)N2CCCCC2)cc1	DT40 TDP1 CPT inconclusive, DT40 TDP1 no CPT 20.6µM (no result: HT1080NT lethal, HT1080 IDH1KD tx)
Cc1ccccc1-n1c(SCC(=O)Nc2c(C)cccc2C)nc(O)cc1=O	none
COc1ccc(C(=O)Nc2ccc(NC(=O)c3cccs3)cc2)cc1OC	DT40 TDP1 CPT inconclusive, DT40 TDP1 no CPT 18µM, TGFb SMAD3 inh inconclusive (no result: HT1080NT lethal, HT1080 IDH1KD tx)
COc1ccc(N2CCN(C(CNC(=O)C(=O)NCc3cccnc3)c3ccco3)CC2)cc1 (stereo not drawn)	none
CN(CCCNC(=O)Cn1c(=O)c2cccn2c2ccccc21)Cc1ccccc1	none
COc1ccc(C(C(=O)NC2CCCC2)N(C(=O)c2snc(C(N)=O)c2N)c2cc(C)ccc2OC)cc1OC (stereo not drawn)	DT40 TDP1 CPT inconclusive, DT40 TDP1 no CPT 18.4µM
CCOC(=O)c1ccc2c(c1)N(CC(=O)Nc1ccc(CC)cc1)C(=O)c1ccccc1S2	none (no result: DT40 TDP1 CPT, DT40 TDP1 no CPT, HT1080NT lethal, HT1080 IDH1KD tx)
CC(C)(C)OC(=O)NCC12C=CC(O1)C1C(=O)N(Cc3ccccc3)C(=O)C12 (stereo not drawn)	DT40 TDP1 CPT inconclusive, DT40 TDP1 no CPT inconclusive
Cc1ccc(Cn2c(C(=O)O)c(CNCCc3ccco3)c3ccc(C)cc32)cc1	none (no result: HT1080NT lethal, HT1080 IDH1KD tx)
CN(C)C(=O)CCc1ccc2c3c([nH]c2c1)[C@]1(C)[C@@H](C(=O)N2CCCCC2)C[C@H](CC(=O)NC(C)(C)C)C(=O)N1CC3	DT40 TDP1 CPT inconclusive, DT40 TDP1 no CPT inconclusive
O=S(=O)(Nc1ccc2c(c1)nc1n2CCOC1)c1ccc(Cl)cc1	DT40 TDP1 CPT inconclusive, DT40 TDP1 no CPT 13µM
CC(C)(C)c1cc(NC(=O)Nc2ccc(Br)cc2Cl)no1	DT40 TDP1 CPT 21µM, DT40 TDP1 no CPT inconclusive, TGFb SMAD3 inh inconclusive
Cc1nc(C(Cl)(Cl)Cl)nc2[nH]ccc(=O)c12	DT40 TDP1 CPT inconclusive, DT40 TDP1 no CPT 16µM, HT1080 IDH1KD tx inconclusive
CC1(Oc2ccccc2-c2ccno2)CCN(Cc2csc3ccccc23)C1 (stereo not drawn)	DT40 TDP1 CPT 18µM, DT40 TDP1 no CPT inconclusive, HT1080 IDH1KD tx inconclusive
Cc1ccc2c(c1)C(=O)C(=O)N2CC(=O)Nc1ccccc1NC(=O)c1ccccn1	DT40 TDP1 CPT 5.2µM, DT40 TDP1 no CPT 5.8µM, TGFb SMAD3 inh inconclusive, HT1080NT lethal inconclusive
